Inconclusive results are not listed. The source made the active and inactive calls.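 Rule for the calls, unless noted: active = inhibition above 54%, about 3 SD of non-fluorescent compounds; inactive = the rest.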
Columns and labels:
[1] = rapamycin-like changes in RPL19A-GFP expression – cell-based, S. cerevisiae, multiplex flow cytometry, primary screen (AID 1862; in the data active = percent of DMSO control GFP below about 86%;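 note: lower values mimic rapamycin by blocking the RPL19A rise seen in DMSO cells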); conditions: S. cerevisiae RPL19A-GFP strain, flow cytometry fluorescence, 3 h; at 10 µM; stronger effect = lower value
[2] = TOR pathway GLN3 branch reporter MEP2-GFP changes – S. cerevisiae, multiplex flow cytometry, primary screen (AID 1867;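 active = GFP response, as percent of the DMSO control, above the screen-wide mean plus 3 SD, about 139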;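 note: median GFP channel fluorescence of barcode-gated MEP2-GFP cells measured by flow cytometry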); conditions: S. cerevisiae MEP2-GFP strain, 3 h, at 10 µM, stronger effect = higher value, 100% means same as DMSO wells
[3] = TOR pathway RTG branch CIT2 reporter changes – S. cerevisiae, GFP fusion, multiplex flow cytometry, primary screen (AID 1870;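 active = percent response above a set limit, the screen-wide mean plus 3 SD, cut at about 130% in these data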;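 note: barcoded CIT2-GFP strain pooled with four other GFP strains with rapamycin as positive control; median GFP fluorescence per well over plate mean of DMSO wells so 100% = DMSO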); conditions: S. cerevisiae CIT2-GFP expression, 3 h, at 10 µM, stronger effect = higher value
[4] = TOR pathway LAP4-GFP level changes – S. cerevisiae, multiplex flow cytometry, primary screen (AID 1873;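 active = GFP signal, as percent of the solvent control, above the screen mean plus 3 SD, about 149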); conditions: S. cerevisiae LAP4-GFP expression, 3 h, at 10 µM, stronger effect = higher value
[5] = yeast AGP1-GFP level changes, GLN3 branch – cell-based, multiplex flow cytometry, S. cerevisiae, primary screen (AID 1887;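 active = GFP signal above the screen-wide mean plus 3 SD, that is over about 124.5% of the solvent control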;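 note: AGP1-GFP fusion strain of S. cerevisiae within a five-strain barcoded multiplex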); conditions: 3 h, at 10 µM, stronger effect = higher value
[6] = reduced mouse 2C T cell binding to pMHC/ICAM-1 vesicles – MLPCN validation set, flow cytometry, LFA-1/ICAM-1 modulator project, pilot screen (AID 2523;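 active = response below a set limit, under 55% cells CD8-positive and vesicle-bound, and CD8 cells' 90th-percentile brightness under 279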;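 for vesicle binding response: mean PE anti-B7-1 fluorescence of CD8+ cells relative to row control; 100% = QL9-loaded vesicles with DMSO vehicle in the same plate row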); conditions: 2C mouse CD8+ T cells, at 7 µM, stronger effect = lower value; double positive events: measured here: CD8+/vesicle+ event percentage
[7] = molecular target: Integrin beta-1 (Homo sapiens) + Integrin alpha-4 (Homo sapiens) (UniProt P13612+P05556); experiment: alpha4beta1 integrin LIBS antibody binding reduction – U937 cells, HUTS-21 mAb, flow cytometry, validation set, VLA-4 allosteric modulator project, pilot screen (AID 2674;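 active = inhibition above 50%, about 3 SD of the validation set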;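 note: antibody binding induced by the VLA-4 ligand LDV present at three times its Kd; 0% = LDV ligand with antibody and no compound and 100% = antibody without LDV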); conditions: HUTS-21 LIBS mAb binding, at 6.7 µM, stronger effect = higher value, binding induced by LDV ligand
Sequence of Integrin beta-1 (Homo sapiens) + Integrin alpha-4 (Homo sapiens) (P05556 whole entry, looked up): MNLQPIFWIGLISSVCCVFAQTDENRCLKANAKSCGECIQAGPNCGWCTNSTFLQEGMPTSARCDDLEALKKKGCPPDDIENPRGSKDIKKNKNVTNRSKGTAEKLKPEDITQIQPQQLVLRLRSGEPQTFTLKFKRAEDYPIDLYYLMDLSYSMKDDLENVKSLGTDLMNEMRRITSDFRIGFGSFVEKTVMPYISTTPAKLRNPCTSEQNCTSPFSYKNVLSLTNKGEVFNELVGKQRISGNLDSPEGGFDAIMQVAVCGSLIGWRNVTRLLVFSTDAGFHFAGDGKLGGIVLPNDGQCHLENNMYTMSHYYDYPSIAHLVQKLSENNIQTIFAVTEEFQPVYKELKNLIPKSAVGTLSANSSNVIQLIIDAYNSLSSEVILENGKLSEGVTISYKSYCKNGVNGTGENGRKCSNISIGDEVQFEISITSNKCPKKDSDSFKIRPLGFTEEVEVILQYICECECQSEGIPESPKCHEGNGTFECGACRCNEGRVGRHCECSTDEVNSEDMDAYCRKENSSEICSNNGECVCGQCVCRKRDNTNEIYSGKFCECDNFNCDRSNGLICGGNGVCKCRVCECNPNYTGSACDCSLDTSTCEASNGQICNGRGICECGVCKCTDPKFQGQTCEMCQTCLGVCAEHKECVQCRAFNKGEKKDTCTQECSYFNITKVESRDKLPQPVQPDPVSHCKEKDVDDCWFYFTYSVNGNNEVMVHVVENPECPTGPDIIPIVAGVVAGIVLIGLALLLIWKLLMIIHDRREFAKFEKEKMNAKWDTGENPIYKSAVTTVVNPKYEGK
Sequence of Integrin beta-1 (Homo sapiens) + Integrin alpha-4 (Homo sapiens) (P13612 whole entry, looked up): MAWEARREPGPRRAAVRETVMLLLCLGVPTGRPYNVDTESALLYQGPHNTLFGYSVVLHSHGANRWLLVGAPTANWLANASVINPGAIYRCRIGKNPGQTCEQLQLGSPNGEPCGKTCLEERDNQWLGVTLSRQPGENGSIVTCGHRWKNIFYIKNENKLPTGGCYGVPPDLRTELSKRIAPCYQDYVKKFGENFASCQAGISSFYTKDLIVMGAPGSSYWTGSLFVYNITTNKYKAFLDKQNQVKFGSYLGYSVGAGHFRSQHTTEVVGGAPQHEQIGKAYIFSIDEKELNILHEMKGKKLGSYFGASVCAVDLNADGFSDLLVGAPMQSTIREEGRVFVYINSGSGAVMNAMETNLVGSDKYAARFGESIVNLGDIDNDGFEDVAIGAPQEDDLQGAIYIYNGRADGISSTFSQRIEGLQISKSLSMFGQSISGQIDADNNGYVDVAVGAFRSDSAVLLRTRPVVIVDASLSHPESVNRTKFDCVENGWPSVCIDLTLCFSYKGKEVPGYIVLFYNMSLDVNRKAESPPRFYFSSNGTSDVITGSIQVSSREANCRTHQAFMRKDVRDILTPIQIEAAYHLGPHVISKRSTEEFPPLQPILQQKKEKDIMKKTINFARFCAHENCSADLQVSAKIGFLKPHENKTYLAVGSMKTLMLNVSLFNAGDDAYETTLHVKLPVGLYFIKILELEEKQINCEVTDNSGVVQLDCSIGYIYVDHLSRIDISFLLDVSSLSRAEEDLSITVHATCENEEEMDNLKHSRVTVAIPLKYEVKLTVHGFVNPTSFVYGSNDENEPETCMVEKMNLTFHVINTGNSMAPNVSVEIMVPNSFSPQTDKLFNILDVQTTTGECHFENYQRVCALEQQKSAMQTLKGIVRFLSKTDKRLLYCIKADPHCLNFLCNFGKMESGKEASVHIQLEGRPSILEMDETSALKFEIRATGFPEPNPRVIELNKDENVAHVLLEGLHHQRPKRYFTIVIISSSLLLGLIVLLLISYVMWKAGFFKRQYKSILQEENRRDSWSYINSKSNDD

[8] = calorie-restriction mimetic ROS inhibitors, yeast – validation compound set, pilot screen (AID 2706;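 active = superoxide response below 65% of plate, a cut near 3 SD across the whole screen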;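 note: yeast exposed to compound for one week at 30 degrees C before staining; 100% = mean of all compound wells on the same plate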); conditions: S. cerevisiae aging, superoxide DHE fluorescence; at 10 µM; stronger effect = lower value
[9] = molecular target: Beta-adrenergic receptor kinase 1 (Homo sapiens) (UniProt P25098); experiment: GRK2 binders displacing RNA aptamer, biochemical, validation, human GRK2, bead flow cytometry (AID 488806;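 active = aptamer binding inhibition above 30%, about 3 SD of noise from non-fluorescent compounds; inactive = inhibition at or below 30%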); conditions: bead-bound GRK2, FAM-aptamer displacement, at 10 µM, stronger effect = higher value
Sequence of Beta-adrenergic receptor kinase 1 (Homo sapiens) (P25098 whole entry, looked up): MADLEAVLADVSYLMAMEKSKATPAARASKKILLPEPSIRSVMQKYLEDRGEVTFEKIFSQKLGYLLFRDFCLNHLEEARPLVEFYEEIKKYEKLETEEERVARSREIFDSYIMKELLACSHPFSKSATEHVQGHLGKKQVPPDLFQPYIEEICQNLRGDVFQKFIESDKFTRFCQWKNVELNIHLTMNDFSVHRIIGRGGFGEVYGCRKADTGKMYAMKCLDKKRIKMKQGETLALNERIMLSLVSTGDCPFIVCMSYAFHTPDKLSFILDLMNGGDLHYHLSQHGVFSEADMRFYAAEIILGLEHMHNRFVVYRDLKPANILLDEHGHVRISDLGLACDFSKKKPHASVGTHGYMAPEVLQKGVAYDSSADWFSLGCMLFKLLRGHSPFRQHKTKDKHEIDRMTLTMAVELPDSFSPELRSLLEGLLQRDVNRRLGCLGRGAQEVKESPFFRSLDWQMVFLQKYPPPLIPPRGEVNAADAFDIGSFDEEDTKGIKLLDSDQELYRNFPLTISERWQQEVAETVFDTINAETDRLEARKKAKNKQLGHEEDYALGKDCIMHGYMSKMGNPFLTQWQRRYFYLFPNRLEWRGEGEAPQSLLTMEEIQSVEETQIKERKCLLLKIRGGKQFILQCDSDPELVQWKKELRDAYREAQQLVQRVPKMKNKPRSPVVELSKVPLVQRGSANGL

[10] = molecular target: Beta-2 adrenergic receptor (Homo sapiens) (UniProt P07550); experiment: agonist-induced loss of surface beta2AR – cell-based, FAP fluorogen, flow cytometry, validation set, pilot screen (AID 504459;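 active = percent response above 42, roughly 3 SD of non-fluorescent test compounds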;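 note: agonist-driven loss of surface beta2AR via internalization measured by FAP dye flow cytometry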); conditions: Am2.2-beta2AR cells, at 10 µM, stronger effect = higher value
Sequence of Beta-2 adrenergic receptor (Homo sapiens) (P07550 whole entry, looked up, the tested form may be a part): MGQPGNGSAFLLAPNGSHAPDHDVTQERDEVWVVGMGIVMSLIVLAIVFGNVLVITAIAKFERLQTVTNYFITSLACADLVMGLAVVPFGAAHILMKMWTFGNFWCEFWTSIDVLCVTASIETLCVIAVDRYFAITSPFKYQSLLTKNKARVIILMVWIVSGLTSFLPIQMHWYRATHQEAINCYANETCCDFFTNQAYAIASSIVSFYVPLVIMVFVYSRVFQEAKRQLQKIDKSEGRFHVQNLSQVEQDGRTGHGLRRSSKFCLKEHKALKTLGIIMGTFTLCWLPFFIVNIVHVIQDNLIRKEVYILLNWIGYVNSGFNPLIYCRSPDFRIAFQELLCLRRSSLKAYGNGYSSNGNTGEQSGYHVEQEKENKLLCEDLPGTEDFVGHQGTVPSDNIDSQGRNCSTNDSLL

[11] = molecular target: AP-2 complex subunit beta (Homo sapiens) (UniProt P63010); experiment: beta-arrestin/AP2 interaction blockers – biochemical, validation set, GST-AP2 beads, flow cytometry, pilot screen (AID 504541); conditions: FITC arrestin peptide, at 10 µM, stronger effect = higher value, AP2 beta2 appendage fragment, R879A mutant;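 note: AP2 carries R879A mutation and is captured from E. coli lysate; bead-bound FITC arrestin peptide fluorescence measuring arrestin peptide binding to AP2; 0% = DMSO wells and 100% = excess unlabeled arrestin peptide control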
Sequence of AP-2 complex subunit beta (Homo sapiens) (P63010 whole entry, looked up, the tested form may be a part, one chain of several): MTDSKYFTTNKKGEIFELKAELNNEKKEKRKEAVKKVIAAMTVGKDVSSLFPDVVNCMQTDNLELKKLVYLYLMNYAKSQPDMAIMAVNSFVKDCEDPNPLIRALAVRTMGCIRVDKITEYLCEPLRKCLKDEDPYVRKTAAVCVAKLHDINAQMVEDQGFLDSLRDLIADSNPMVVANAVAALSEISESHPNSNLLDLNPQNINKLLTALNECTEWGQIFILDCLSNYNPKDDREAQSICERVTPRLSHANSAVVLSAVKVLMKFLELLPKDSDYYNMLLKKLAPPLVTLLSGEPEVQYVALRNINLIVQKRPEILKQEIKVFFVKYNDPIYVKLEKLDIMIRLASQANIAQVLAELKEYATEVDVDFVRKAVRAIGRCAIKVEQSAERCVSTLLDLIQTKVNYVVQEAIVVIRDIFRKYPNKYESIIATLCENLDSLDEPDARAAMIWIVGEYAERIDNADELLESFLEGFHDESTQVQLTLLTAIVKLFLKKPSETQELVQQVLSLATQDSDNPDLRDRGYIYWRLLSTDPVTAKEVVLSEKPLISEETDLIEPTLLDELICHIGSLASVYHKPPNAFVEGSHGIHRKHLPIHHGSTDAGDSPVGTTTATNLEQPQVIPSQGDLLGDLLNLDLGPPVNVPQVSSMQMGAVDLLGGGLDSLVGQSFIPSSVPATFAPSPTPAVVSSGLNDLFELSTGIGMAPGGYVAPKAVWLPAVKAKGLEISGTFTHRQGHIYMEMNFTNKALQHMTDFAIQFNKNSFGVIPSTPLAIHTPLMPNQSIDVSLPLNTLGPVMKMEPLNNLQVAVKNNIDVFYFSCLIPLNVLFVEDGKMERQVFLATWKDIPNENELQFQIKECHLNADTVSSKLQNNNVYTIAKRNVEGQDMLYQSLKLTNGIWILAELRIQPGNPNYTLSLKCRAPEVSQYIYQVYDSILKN

[12] = cytosolic pH regulators acting via V-ATPase – S. cerevisiae, pHLuorin, HTS validation (AID 504600; in the data active = response above about 15%;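 note: plate controls were DMSO for no effect and reference compound for full effect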); conditions: V-ATPase proton transport, at 10 µM, stronger effect = higher value
[13] = system: anti-desmoglein-3 scFv antibody binding to human DSG3; experiment: blockers of pathogenic pemphigus antibody–desmoglein-3 binding – biochemical, validation compound set, bead-based, flow cytometry, pilot screen (AID 588368;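 active = binding below the plate cutoff, the plate median minus 3 SD, with a reading above zero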;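 note: signal is the median channel fluorescence of bead-bound GFP antibody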); conditions: Protein G beads, DSG3-Fc, scFv-GFP binding, at 10 µM, stronger effect = lower value
[14] = Nile Red efflux blockade in pump-expressing yeast – validation compound set, multiplex, phenotypic, pilot screen (AID 588506;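 active = efflux inhibition above 0.42, the validation set average plus 4 SD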;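 note: Nile Red retained in cells so higher fluorescence means more efflux inhibition; 0 = negative control wells and 1 = enniatin B 25 µM full block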); conditions: S. cerevisiae pump-expressing triplex, Nile Red efflux flow cytometry; at 10 µM; stronger effect = higher value; the pumps come from Candida albicans
[15] = molecular target: ATP-binding cassette sub-family B member 6 (Homo sapiens) (UniProt Q9NP58); experiment: blockers of ABCB6-driven porphyrin uptake – K562-ABCB6 cells, flow cytometry, validation set, pilot screen (AID 588550;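 active = inhibition above the screen-wide mean plus 3 SD, about 51%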;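 note: 0% = DMSO wells and 100% = benzethonium chloride 70 µM positive control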); conditions: K562-ABCB6 porphyrin accumulation, 1 h, at 10 µM, stronger effect = higher value
Sequence of ATP-binding cassette sub-family B member 6 (Homo sapiens) (Q9NP58 whole entry, looked up): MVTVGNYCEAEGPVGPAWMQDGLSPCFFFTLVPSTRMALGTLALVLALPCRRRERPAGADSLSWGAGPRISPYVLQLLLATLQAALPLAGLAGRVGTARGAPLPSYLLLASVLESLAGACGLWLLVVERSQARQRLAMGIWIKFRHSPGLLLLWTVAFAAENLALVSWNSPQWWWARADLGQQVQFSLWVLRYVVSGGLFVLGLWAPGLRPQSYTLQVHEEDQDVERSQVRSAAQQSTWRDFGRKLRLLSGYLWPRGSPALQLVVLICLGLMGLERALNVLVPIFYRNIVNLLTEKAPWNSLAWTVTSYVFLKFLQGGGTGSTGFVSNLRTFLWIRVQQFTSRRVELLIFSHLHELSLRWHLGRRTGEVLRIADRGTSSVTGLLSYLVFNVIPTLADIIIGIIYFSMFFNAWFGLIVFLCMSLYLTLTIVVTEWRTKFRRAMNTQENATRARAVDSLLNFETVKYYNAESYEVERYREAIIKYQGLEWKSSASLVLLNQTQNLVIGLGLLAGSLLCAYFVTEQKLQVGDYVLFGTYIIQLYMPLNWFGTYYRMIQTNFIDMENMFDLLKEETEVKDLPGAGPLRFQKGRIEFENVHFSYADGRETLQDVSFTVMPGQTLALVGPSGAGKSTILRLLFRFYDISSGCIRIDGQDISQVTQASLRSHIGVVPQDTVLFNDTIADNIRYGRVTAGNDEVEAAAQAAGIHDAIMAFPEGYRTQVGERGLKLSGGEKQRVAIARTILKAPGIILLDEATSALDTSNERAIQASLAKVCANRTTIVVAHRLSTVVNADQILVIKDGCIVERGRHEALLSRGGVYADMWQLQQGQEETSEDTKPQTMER

[16] = AML differentiation inducers, ER-HoxA9 marrow cells – cell-based, GFP/MAC1 double positive, flow cytometry, validation set, primary screen (AID 588685;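 active = differentiation response of at least 50%, scaled between solvent and reference control, from cells with both markers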;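 note: compound exposure lasts four days before antibody staining and flow analysis; 0% = DMSO wells and 100% = 5 µM fulvestrant positive control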); conditions: stronger effect = higher value, normalized: vehicle 0, fulvestrant 100

COc1cccc(-n2c(C)c3c(OC)cccc(=O)c3c2C)c1
49.9%: double positive events [6]
inactive: percent of DMSO control GFP [1] 89.8% | percent response of DMSO control [3] 106% | GFP response vs DMSO [4] 85.8% | GFP response, % of DMSO [5] 92.4% | inhibition [7] -33.3% | superoxide response (% of plate) [8] 109% | aptamer binding inhibition [9] 5% | response [10] -3.28% | inhibition [11] 41% | response [12] -5.84% | binding (% of control) [13] 103% | efflux inhibition (fraction of control) [14] 0.12 | inhibition [15] 0% | differentiation response [16] -4.91%
active: GFP response vs DMSO [2] 140% | vesicle binding response [6] 53.8%

O=C(CS(=O)(=O)c1ccccc1)c1ccc2c(c1)OCCO2
57.1%: double positive events [6]
inactive: percent of DMSO control GFP [1] 99.7% | GFP response vs DMSO [2] 103% | percent response of DMSO control [3] 100% | GFP response vs DMSO [4] 112% | GFP response, % of DMSO [5] 113% | vesicle binding response [6] 194% | inhibition [7] -9.63% | superoxide response (% of plate) [8] 98.2% | aptamer binding inhibition [9] 4% | response [10] -29.9% | inhibition [11] -15.5% | response [12] -0.24% | binding (% of control) [13] 103% | efflux inhibition (fraction of control) [14] 0.12 | inhibition [15] 5% | differentiation response [16] -1.05%

COc1cc(NC(=S)NC(=O)c2cccs2)ccc1NC(=O)C(C)C
66.4%: double positive events [6]
inactive: percent of DMSO control GFP [1] 99.7% | GFP response vs DMSO [2] 108% | percent response of DMSO control [3] 90.1% | GFP response vs DMSO [4] 124% | GFP response, % of DMSO [5] 101% | vesicle binding response [6] 265% | inhibition [7] -14.1% | superoxide response (% of plate) [8] 113% | aptamer binding inhibition [9] 3% | response [10] -2.44% | inhibition [11] -6.94% | response [12] 1.32% | binding (% of control) [13] 96.8% | efflux inhibition (fraction of control) [14] 0.05 | inhibition [15] 9% | differentiation response [16] -28%

CC(=O)C1=C(O)C(=O)N(Cc2cccnc2)C1c1ccc(C(C)C)cc1 (stereo unspecified)
inactive: percent of DMSO control GFP [1] 97.5% | GFP response vs DMSO [2] 109% | percent response of DMSO control [3] 100% | GFP response vs DMSO [4] 113% | GFP response, % of DMSO [5] 104% | vesicle binding response [6] 152% | inhibition [7] -6.23% | superoxide response (% of plate) [8] 84.1% | aptamer binding inhibition [9] -1% | response [10] -27.3% | inhibition [11] 5.98% | response [12] 2.79% | binding (% of control) [13] 102% | efflux inhibition (fraction of control) [14] 0.08 | inhibition [15] 1% | differentiation response [16] -5.97%
59.9%: double positive events [6]

COc1ccc(-c2nnc(-c3cc4c(ccc5ccccc54)oc3=O)o2)cc1
inactive: percent of DMSO control GFP [1] 101% | GFP response vs DMSO [2] 93% | percent response of DMSO control [3] 96.7% | GFP response vs DMSO [4] 89.7% | GFP response, % of DMSO [5] 98% | vesicle binding response [6] 244% | inhibition [7] -20.9% | superoxide response (% of plate) [8] 75.6% | aptamer binding inhibition [9] -1% | inhibition [11] 6.88% | response [12] 1% | binding (% of control) [13] 97.2% | efflux inhibition (fraction of control) [14] 0.08 | inhibition [15] 0% | differentiation response [16] -0.8%
61%: double positive events [6]
active: response [10] 50.8%

CCCC(=O)O[C@]1(C(=O)CCl)[C@@H](C)C[C@H]2[C@@H]3CCC4=CC(=O)C=C[C@]4(C)[C@@]3(F)C(=O)C[C@@]21C
65.1%: double positive events [6]
inactive: percent of DMSO control GFP [1] 93.7% | GFP response vs DMSO [2] 134% | percent response of DMSO control [3] 111% | GFP response vs DMSO [4] 85.8% | GFP response, % of DMSO [5] 87.3% | vesicle binding response [6] 147% | inhibition [7] 1.61% | superoxide response (% of plate) [8] 98.4% | aptamer binding inhibition [9] 3% | response [10] -4.94% | inhibition [11] 11.3% | response [12] -7.84% | binding (% of control) [13] 94.1% | efflux inhibition (fraction of control) [14] 0.23 | inhibition [15] 8% | differentiation response [16] 0%

C/C(CCc1oc2ccc(Cl)cc2c1-c1ccc(C)o1)=N\O
63.1%: double positive events [6]
inactive: percent of DMSO control GFP [1] 101% | GFP response vs DMSO [2] 103% | percent response of DMSO control [3] 103% | GFP response vs DMSO [4] 125% | GFP response, % of DMSO [5] 102% | vesicle binding response [6] 157% | inhibition [7] -16.4% | superoxide response (% of plate) [8] 107% | aptamer binding inhibition [9] 0% | response [10] -13% | inhibition [11] 4.9% | response [12] 6.85% | binding (% of control) [13] 111% | efflux inhibition (fraction of control) [14] 0 | inhibition [15] -3% | differentiation response [16] 9.79%

CC(=O)Oc1ccc(C(c2ccc(OC(C)=O)cc2)c2ccccn2)cc1
inactive: percent of DMSO control GFP [1] 98.9% | GFP response vs DMSO [2] 104% | percent response of DMSO control [3] 99.6% | GFP response vs DMSO [4] 125% | GFP response, % of DMSO [5] 117% | vesicle binding response [6] 203% | inhibition [7] -42% | superoxide response (% of plate) [8] 105% | aptamer binding inhibition [9] 4% | response [10] -25.8% | inhibition [11] -3.7% | response [12] -1.07% | binding (% of control) [13] 106% | efflux inhibition (fraction of control) [14] 0.08 | inhibition [15] 6% | differentiation response [16] -7.94%
63.6%: double positive events [6]
